Measurements as given in PubChem BioAssay (NCI).
“And” between values parts separate entries of the source, which are not always exact repeats. Equal values may be shown once. The panel holds about 83,000 compounds, 20% with a hit somewhere; the sample as a whole holds those more often.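 Assay: single dose, 48 h. Readout: percent growth (0 = no net growth; negative = cell death). Active: <10.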 The source made the active and inactive calls.

Key:
Test in all cases: NCI-60 one-dose screen, 48 h (100 = growth as untreated, 0 = no growth, -100 = all killed)
Details in all cases: 10 µM unless noted
SR leukemia = system: SR leukemia
RPMI-8226 leukemia = system: RPMI-8226 leukemia
OVCAR-8 ovarian = system: OVCAR-8 ovarian
OVCAR-5 ovarian = system: OVCAR-5 ovarian
OVCAR-4 ovarian = system: OVCAR-4 ovarian
SK-OV-3 ovarian = system: SK-OV-3 ovarian
IGROV1 ovarian = system: IGROV1 ovarian
OVCAR-3 ovarian = system: OVCAR-3 ovarian
HS 578T breast = system: HS 578T breast
NCI/ADR-RES ovarian = system: NCI/ADR-RES ovarian

Measured: growth

COc1ccc(N=Nc2c(N)nn3c(N)c(C#N)c(-c4ccc(F)cc4)nc23)cc1
inactive: SR leukemia 78.4% | RPMI-8226 leukemia 50.3% | OVCAR-8 ovarian 29.6% | OVCAR-5 ovarian 95.9% | OVCAR-4 ovarian 50.9% | SK-OV-3 ovarian 43.1% | IGROV1 ovarian 76.9% | OVCAR-3 ovarian 103% | HS 578T breast 20.6% | NCI/ADR-RES ovarian 25.1%

O=C(c1ccc(Cl)cc1)C1[C@H](c2ccccc2Cl)[C@@H](c2ccccc2)NC12C(=O)Nc1ccccc12 (stereo not given in full)
inactive: SK-OV-3 ovarian 23.1%
active: SR leukemia -41% | RPMI-8226 leukemia -0.108% | OVCAR-8 ovarian -31% | OVCAR-5 ovarian -5.18% | OVCAR-4 ovarian 2.24% | IGROV1 ovarian -2.25% | OVCAR-3 ovarian -15.5% | HS 578T breast -38.3% | NCI/ADR-RES ovarian -62.5%

Nc1nn2c(-c3cc4ccccc4oc3=O)ccnc2c1N=Nc1ccccc1
inactive: SR leukemia 59.1% | RPMI-8226 leukemia 105% | OVCAR-8 ovarian 42.2% | OVCAR-5 ovarian 82.3% | OVCAR-4 ovarian 96.6% | SK-OV-3 ovarian 60.1% | IGROV1 ovarian 47.5% | OVCAR-3 ovarian 82.7% | HS 578T breast 75.8% | NCI/ADR-RES ovarian 47.2%

COc1ccc(N=Nc2c(N)nn3c(-c4ccc5c(c4)C=S=C5)ccnc23)cc1
inactive: SR leukemia 33.9% | OVCAR-8 ovarian 28.8% | OVCAR-5 ovarian 80.4% | OVCAR-4 ovarian 24.3% | SK-OV-3 ovarian 68.7% | IGROV1 ovarian 27% | OVCAR-3 ovarian 48.4% | HS 578T breast 24.7%
active: RPMI-8226 leukemia 9.87% | NCI/ADR-RES ovarian 3.61%

O=C(Cn1c(-c2ccccc2)nc2ccccc21)N=Nc1c(O)[nH]c2ccc(Br)cc12
inactive: RPMI-8226 leukemia 21.9%
active: SR leukemia -25.7% | OVCAR-8 ovarian -39.2% | OVCAR-5 ovarian 0.0575% | OVCAR-4 ovarian -62.1% | SK-OV-3 ovarian -47.9% | IGROV1 ovarian -41.8% | OVCAR-3 ovarian -22.5% | HS 578T breast -28.8% | NCI/ADR-RES ovarian -55.7%

Cn1cc(-c2cc(N)n3nc(-c4c[nH]c5ccccc45)cc3n2)c2ccccc21
active: RPMI-8226 leukemia -3.23% | OVCAR-8 ovarian -83% | OVCAR-5 ovarian -79% | OVCAR-4 ovarian -34.7% | SK-OV-3 ovarian -95.1% | IGROV1 ovarian -79.8% | OVCAR-3 ovarian -79.4% | HS 578T breast -23.7% | NCI/ADR-RES ovarian -40.6%
inactive: SR leukemia 12.1%

COc1cc(C=O)ccc1Oc1nc(Nc2ccc(F)cc2)nc(N(C)C)n1
inactive: RPMI-8226 leukemia 60% and 67% | OVCAR-8 ovarian 85.3% and 56.7% | OVCAR-5 ovarian 100% and 105% | OVCAR-4 ovarian 56.4% and 47.8% | SK-OV-3 ovarian 87.6% and 122% | IGROV1 ovarian 96.7% and 49.3% | OVCAR-3 ovarian 62.1% and 78.7% | HS 578T breast 85.5% and 41.5% | NCI/ADR-RES ovarian 81.7% and 54.3%
70.9% (inactive) and 6.2% (active): SR leukemia

CNc1nc2ccccc2n2c(-c3ccc(O)c(O)c3)cnc12
active: SR leukemia 6.32% | RPMI-8226 leukemia 9.2% | IGROV1 ovarian 7.31% | OVCAR-3 ovarian -5.33% | HS 578T breast 1.79% | NCI/ADR-RES ovarian 6.86%
inactive: OVCAR-8 ovarian 11.9% | OVCAR-5 ovarian 14.9% | OVCAR-4 ovarian 34.7% | SK-OV-3 ovarian 16.5%

Cc1cc(C(NC(=O)C2CC3(CC(Nc4cccc5c4C(=O)N(C4CCC(=O)NC4=O)C5=O)C3)C2)c2ccc3c(c2)OC(F)(F)O3)c(O)c2ncccc12 (stereo not given)
inactive: SR leukemia 10.6% | RPMI-8226 leukemia 15% | OVCAR-5 ovarian 35.1% | OVCAR-4 ovarian 35% | OVCAR-3 ovarian 16.1% | HS 578T breast 29.3% | NCI/ADR-RES ovarian 12.2%
active: OVCAR-8 ovarian 4.53% | SK-OV-3 ovarian -4.52% | IGROV1 ovarian 6%

COc1ccc(-c2nc3ccc(-c4nnc(SCc5ccccc5)o4)cc3[nH]2)cc1
inactive: OVCAR-5 ovarian 46.8%
active: SR leukemia 6.93% | RPMI-8226 leukemia 7.16% | OVCAR-8 ovarian -36.8% | OVCAR-4 ovarian -57.7% | SK-OV-3 ovarian 5.77% | IGROV1 ovarian -17.1% | OVCAR-3 ovarian -33.1% | HS 578T breast -17.5% | NCI/ADR-RES ovarian -65.6%

Cc1ccc(Nc2nnc(-c3c[nH]c4ccccc34)o2)c(C)c1
inactive: OVCAR-5 ovarian 16.3% | OVCAR-4 ovarian 71.9% | SK-OV-3 ovarian 16.2% | IGROV1 ovarian 12.2% | OVCAR-3 ovarian 12.3% | HS 578T breast 30.9%
active: SR leukemia 6.21% | RPMI-8226 leukemia -7.61% | OVCAR-8 ovarian -12.1% | NCI/ADR-RES ovarian -29.2%

CCOc1ccccc1[C@H]1C(C(=O)c2ccc(Cl)cc2)C2(N[C@@H]1c1ccccc1)C(=O)Nc1ccc(Cl)cc12 (stereo not given in full)
inactive: RPMI-8226 leukemia 21.1% | OVCAR-8 ovarian 45% | OVCAR-5 ovarian 46.2% | OVCAR-4 ovarian 22.5% | SK-OV-3 ovarian 42.8% | IGROV1 ovarian 22.2% | OVCAR-3 ovarian 27% | HS 578T breast 49% | NCI/ADR-RES ovarian 12.6%
active: SR leukemia -28.3%

CN(C)c1nc(NCCNS(=O)(=O)c2ccc(C3=Nc4c(N)nc(N)nc4NC(c4ccc(C(F)(F)F)cc4)C3)cc2)nc(N2CCOCC2)n1 (stereo not given)
active: SR leukemia 3.12%
inactive: RPMI-8226 leukemia 34.8% | OVCAR-8 ovarian 43.2% | OVCAR-5 ovarian 78% | OVCAR-4 ovarian 58% | SK-OV-3 ovarian 55.8% | IGROV1 ovarian 45.7% | OVCAR-3 ovarian 58.2% | HS 578T breast 40.7% | NCI/ADR-RES ovarian 91.8%

c1n[nH]cc1-c1nc2ccc3[nH]ncc3c2c2c1CC1(CC2)COC1
inactive: RPMI-8226 leukemia 71.4% | OVCAR-8 ovarian 52% | OVCAR-5 ovarian 107% | OVCAR-4 ovarian 89.7% | SK-OV-3 ovarian 21.7% | IGROV1 ovarian 55.4% | OVCAR-3 ovarian 43.8% | NCI/ADR-RES ovarian 108%
active: SR leukemia 5.21% | HS 578T breast 0.359%

C/C(=N\Nc1ccc(S(N)(=O)=O)cc1)c1cnn(-c2cc(=O)[nH]c3ccc(Br)cc23)c1C
inactive: RPMI-8226 leukemia 74.3% | OVCAR-8 ovarian 80.5% | OVCAR-5 ovarian 81.4% | OVCAR-4 ovarian 67.7% | SK-OV-3 ovarian 69.2% | IGROV1 ovarian 56.9% | OVCAR-3 ovarian 56.2% | HS 578T breast 28.4% | NCI/ADR-RES ovarian 90.1%
active: SR leukemia 4.11%

COc1ccc(Nc2ncnc3sc4c(c23)CCN(Cc2ccccc2)C4)cc1
inactive: SR leukemia 82.9% | RPMI-8226 leukemia 62.1% | OVCAR-8 ovarian 82.8% | OVCAR-5 ovarian 106% | OVCAR-4 ovarian 68.4% | SK-OV-3 ovarian 102% | IGROV1 ovarian 80.8% | OVCAR-3 ovarian 93.7% | HS 578T breast 74.8% | NCI/ADR-RES ovarian 76.7%

S=C(Nc1ccccc1)Nc1ccc(OCc2nc3ccc(Cl)cc3[nH]2)cc1
inactive: SR leukemia 25.9% | RPMI-8226 leukemia 66.7% | OVCAR-8 ovarian 87.7% | OVCAR-5 ovarian 109% | OVCAR-4 ovarian 78.3% | SK-OV-3 ovarian 97.1% | IGROV1 ovarian 87.9% | OVCAR-3 ovarian 84.9% | HS 578T breast 92% | NCI/ADR-RES ovarian 83.7%

CCCCCCCOc1ccc(S(=O)(=O)Nc2ccc(C)c(F)c2C(=O)O)cc1
inactive: SR leukemia 98.7% | RPMI-8226 leukemia 54.9% | OVCAR-8 ovarian 97.1% | OVCAR-5 ovarian 107% | OVCAR-4 ovarian 90.1% | SK-OV-3 ovarian 104% | IGROV1 ovarian 109% | OVCAR-3 ovarian 99.9% | HS 578T breast 87.8% | NCI/ADR-RES ovarian 94.4%

O=C(CCl)Nc1ccc(C(=O)/C=C/c2cc3ccccc3nc2Cl)cc1
inactive: OVCAR-8 ovarian 14.6% and 48.6% | SK-OV-3 ovarian 70.5% and 66.7% | HS 578T breast 42.1% and 53.7%
-61.1% (active) and 55.9% (inactive): OVCAR-5 ovarian
-59.5% (active) and 42.4% (inactive): OVCAR-3 ovarian
-59.6% (active) and 54.7% (inactive): OVCAR-4 ovarian
-84.1% (active) and 39.2% (inactive): IGROV1 ovarian
active: NCI/ADR-RES ovarian -26.4% and 4.54%
-69.5% (active) and 25.5% (inactive): SR leukemia
-36.6% (active) and 40.5% (inactive): RPMI-8226 leukemia

O=C(CSc1nc2sc3c(c2c(=O)n1-c1ccc(Cl)cc1)CCCC3)N/N=C/C=C/c1ccccc1
inactive: OVCAR-3 ovarian 78.3%
active: SR leukemia -23.2% | RPMI-8226 leukemia -0.68% | OVCAR-8 ovarian -51.3% | OVCAR-5 ovarian -38.9% | OVCAR-4 ovarian -31% | SK-OV-3 ovarian -11.2% | IGROV1 ovarian -5.52% | HS 578T breast -16.9% | NCI/ADR-RES ovarian -10.7%

N#CC1=C(c2ccco2)Nc2c(c(-c3ccccc3)nn2-c2ccccc2)C12C(=O)Nc1ccc(Br)cc12 (stereo not given)
active: HS 578T breast 6.01%
inactive: SR leukemia 31.9% | RPMI-8226 leukemia 47.8% | OVCAR-8 ovarian 25% | OVCAR-5 ovarian 74.9% | OVCAR-4 ovarian 41.6% | SK-OV-3 ovarian 80% | IGROV1 ovarian 67% | OVCAR-3 ovarian 42.5% | NCI/ADR-RES ovarian 29.9%

Cc1ccc(C(=O)C[n+]2cccc3c4ccccc4ccc32)cc1
inactive: OVCAR-8 ovarian 22.5% | OVCAR-5 ovarian 31.3% | OVCAR-4 ovarian 21.1% | SK-OV-3 ovarian 33.9% | IGROV1 ovarian 30.9% | OVCAR-3 ovarian 30.3% | HS 578T breast 27.6% | NCI/ADR-RES ovarian 80.9%
active: SR leukemia 2.32% | RPMI-8226 leukemia 4.63%
